# System: S. cerevisiae BY4741 (wild-type), vegetative growth in YPD
# Assay: growth sensitivity score (doubling time z-score vs DMSO controls); higher = slower growth, strongly negative scores also mark growth inhibition (complete suppression), active = hit call of the paper; in the data active = 2 or more and inactive = the rest
# Summary of the method: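 Optical density of Saccharomyces cerevisiae cultures in microtiter plates was followed every 15 min for 24 hours after seeding at an OD600 of 0.065. Eight solvent-only wells were run per experiment. Growth sensitivity scores were found by subtracting the solvent-only mean from the compound mean and dividing by the solvent-only standard deviation.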
row,Compound,growth sensitivity score
1,"COc1cc2nc(N3CCN(C(=O)C4CCCO4)CC3)nc(N)c2cc1OC (configuration not stated) [Terazosin] (stock concentration (mM, diluted 1:100): 9.5)",-0.03 (inactive)
2,"O=C(c1ccc(F)cc1)C1CCN(CCn2c(=S)[nH]c3ccccc3c2=O)CC1 [Altanserin] (stock concentration (mM, diluted 1:100): 10)",-0.21 (inactive)
3,"COCCOC(=O)C1=C(C)NC(C)=C(C(=O)OC(C)C)C1c1cccc([N+](=O)[O-])c1 (configuration not stated) [Nimodipine] (stock concentration (mM, diluted 1:100): 10)",0.46 (inactive)
4,"CCOC(=O)[C@H](CCc1ccccc1)N[C@@H](C)C(=O)N1[C@H](C(=O)O)C[C@@H]2CCC[C@@H]21 [Ramipril] (stock concentration (mM, diluted 1:100): 10)",-0.9 (inactive)
5,"CO[C@H]1/C=C/O[C@@]2(C)Oc3c(C)c(O)c4c(c3C2=O)C2=NC3(CCN(CC(C)C)CC3)NC2=C(NC(=O)/C(C)=C\C=C\[C@H](C)[C@H](O)[C@@H](C)[C@@H](O)[C@@H](C)[C@H](OC(C)=O)[C@@H]1C)C4=O [Rifabutin] (stock concentration (mM, diluted 1:100): 10)",0.72 (inactive)
6,"COC(=O)C1=C(C)NC(C)=C(C(=O)OCC(C)C)C1c1ccccc1[N+](=O)[O-] (configuration not stated) [Nisoldipine] (stock concentration (mM, diluted 1:100): 10)",57 (active)
7,"CC(C)(C)C(O)/C=C/c1ccc2c(c1)OCO2 (configuration not stated) [Stiripentol] (stock concentration (mM, diluted 1:100): 10)",2.6 (active)
8,"COc1ccnc(C[S+]([O-])c2nc3cc(OC(F)F)ccc3[nH]2)c1OC (configuration not stated) [Pantoprazole sodium] (stock concentration (mM, diluted 1:100): 10)",-0.44 (inactive)
9,"CC(C(O)c1ccc(O)cc1)N1CCC(Cc2ccccc2)CC1 (configuration not stated) [Ifenprodil] (stock concentration (mM, diluted 1:100): 9.2)",3.06 (active)
10,"O=c1cnn([C@@H]2O[C@H](CO)[C@@H](O)[C@H]2O)c(=O)[nH]1 [6-Azauridine] (stock concentration (mM, diluted 1:100): 10)",0.64 (inactive)
11,"O=c1[nH]cnc2c1ncn2[C@H]1CC[C@@H](CO)O1 [Didanosine] (stock concentration (mM, diluted 1:100): 10.1)",-1.9 (inactive)
12,"CNC(=C[N+](=O)[O-])NCCSCc1csc(CN(C)C)n1 [Nizatidine] (stock concentration (mM, diluted 1:100): 10)",-0.09 (inactive)

# From the supplement of paper PMC3414501
